Assay outcomes: PubChem, several laboratories
14-3-3 Bad PPI = disrupts binding of bovine 14-3-3 zeta to phospho-Bad peptide; P63103; TR-FRET 14-3-3zeta/Dy647-pBad peptide displacement, 1 h; inhibition, % at 21.7 µM; hit rate 0.71% among 220,000;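 active = inhibition above about 70%, limit read from the data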;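 note: 0% = full 14-3-3 plus peptide FRET controls and 100% = background without 14-3-3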
Target sequence (P63103 whole entry, looked up): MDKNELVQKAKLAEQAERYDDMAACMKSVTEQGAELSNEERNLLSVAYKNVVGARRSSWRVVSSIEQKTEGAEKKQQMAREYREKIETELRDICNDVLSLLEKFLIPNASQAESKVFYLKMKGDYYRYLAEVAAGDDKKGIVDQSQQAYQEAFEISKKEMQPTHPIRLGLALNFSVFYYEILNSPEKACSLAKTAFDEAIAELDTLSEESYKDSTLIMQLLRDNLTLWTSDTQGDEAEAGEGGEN
eIF4E 4G PPI = blocks eIF4E binding to eIF4G | P63073+Q04637 | AID 782 | hit rate 0.37% among 220,000 | TR-FRET eIF4E-eIF4GI(517-606) binding, 2 h | inhibition, % at 21.7 µM;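 note: 0% = full FRET control wells and 100% = background wells lacking eIF4GI fragment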
Mcl1-Bid inh = Mcl-1/Bid interaction inhibition; Q07820; TR-FRET Mcl-1/Bid-Dy647 peptide binding, 1536-well; inhibition, % at 21.7 µM; hit rate 0.97% among 220,000; AID 1021;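 active = compounds that cut the binding signal by more than half at the single screening dose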;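 note: His-tagged Mcl-1 with europium anti-His antibody binding Bid BH3 peptide; 0% = Mcl-1 plus peptide wells and 100% = peptide-only wells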
Target sequence (Q07820 whole entry, looked up): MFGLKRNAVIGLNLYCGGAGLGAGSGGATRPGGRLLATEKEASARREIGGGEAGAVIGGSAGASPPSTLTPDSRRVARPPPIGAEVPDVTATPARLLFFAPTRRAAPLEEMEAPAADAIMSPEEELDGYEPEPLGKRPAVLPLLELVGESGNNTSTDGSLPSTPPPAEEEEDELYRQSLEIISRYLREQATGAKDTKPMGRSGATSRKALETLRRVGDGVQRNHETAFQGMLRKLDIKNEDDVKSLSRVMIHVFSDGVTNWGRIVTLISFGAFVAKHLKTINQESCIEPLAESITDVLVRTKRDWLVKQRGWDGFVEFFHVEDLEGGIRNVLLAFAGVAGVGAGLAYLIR
Mcl1-Noxa inh = Mcl-1/Noxa interaction inhibition; Q07820; TR-FRET Mcl-1/Noxa peptide binding, 2 h; inhibition, % at 21.7 µM; hit rate 1.5% among 220,000; AID 1022;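 active = compounds that cut the protein-peptide binding signal by more than 50% relative to plate controls in a single-dose test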;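 note: His-tagged Mcl-1 with rhodamine Noxa BH3 peptide and terbium anti-His antibody; 0% = Mcl-1 plus Noxa peptide wells and 100% = peptide-only wells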
Bim-Mcl-1 = inhibitors of Bim-Mcl-1 interaction, human | Q07820 | Bead-based flow cytometry, Bim peptide-Mcl-1 binding | inhibition, % at 10 µM | hit rate 0.1% among 190,000; in the data active = inhibition above about 40%;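 note: 0% = no compound tracer wells and 100% = peptide blocker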
p47phox inh = p47phox (human) inhibition; P14598; hit rate 0.53% among 220,000; AID 1274; p47phox/p22phox peptide binding, fluorescence polarization, 2 h; inhibition, % at 24.7 µM;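 note: 0% = p47phox with labelled peptide and 100% = labelled peptide alone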
Numbers without * were called inactive; . = no result shown; [ ] = remark or other dose. The list is not random: actives were taken first. Their share in the collection is about 3.4%.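 Rule for the calls, unless noted: active = inhibition above about 30% (limit read from the data); inactive = the rest.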

SMILES | 14-3-3 Bad PPI | eIF4E 4G PPI | Mcl1-Bid inh | Mcl1-Noxa inh | Bim-Mcl-1 | p47phox inh
O=S(=O)(Cc1ccc(Cl)cc1)N1CCN(Cc2ccccc2)CC1 | 1.6 | -1.1 | -5.0 | -12.6 | -1.0 | -11.7
O=Cc1ccc(O)c(O)c1 | -8.7 | -4.1 | -17.2 | 19.2 | -1.0 | 1.5
COC(=O)c1ccccc1S(=O)(=O)N1CCC(C(=O)OCC(=O)NCC(F)(F)F)CC1 | 8.2 | 0.6 | -6.4 | 5.3 | -2.0 | -0.2
C/C=C/c1ccc(OCCCNC(C)CC)c(OC)c1 (stereo not given) | 37.0 | 2.8 | 59.1* | 8.0 | -4.0 | -10.6
Cc1ccccc1Nc1nc(-c2sc(NC(=O)c3ccc([N+](=O)[O-])cc3)nc2C)cs1 | 65.5 | 0.4 | -29.1 | 47.3 | -5.0 | -5.5
CC(=O)c1ccc(OCC(O)CN2CCOCC2)cc1 (stereo not given) | -0.5 | -0.9 | 11.1 | 64.4* | -2.0 | -19.1
COc1cnc(-c2ccccn2)nc1Sc1ccc(F)cc1 | -24.1 | 1.4 | -25.2 | -16.5 | -1.0 | -0.9
Cc1ccc(C(CCN(Cc2ccccc2)C(=O)c2ccco2)c2ccco2)cc1 (stereo not given) | -18.4 | 2.0 | -70.4 | 35.8 | 0.0 | -81.5
Cc1ccccc1Nc1nc(-c2sc(NC(=O)c3cccc(Cl)c3)nc2C)cs1 | 43.6 | -27.1 | -25.4 | 37.2 | 0.0 | -22.2
O=C(Nc1ccc2oc(=O)ccc2c1)c1ccc(-c2cccc([N+](=O)[O-])c2)o1 | 91.8* | 13.3 | 79.5* | 69.8* | . | 29.2
Cc1cc(C(F)(F)F)nn1Cc1n[nH]c(=S)n1-c1ccc(Cl)cc1 | 27.5 | 7.3 | -5.1 | 17.1 | -2.0 | 31.1*
C=CCn1c(SCC(=O)Nc2ccc(-c3nc4ccc(C)cc4s3)cc2)nnc1-c1ccncc1 | 31.6 | 11.9 | -20.1 | 63.4* | -11.0 | 6.1
COc1ccccc1N1CCN(/N=C/c2cc(OC)c(O)c(OC)c2)CC1 | 53.9 | -0.4 | -49.4 | 54.5* | -7.0 | -9.2
CCN1CCCc2cc(CN(CCN3CCOCC3)C(=S)Nc3cc(F)cc(F)c3)ccc21 | -5.8 | -0.5 | -99.6 | 60.0* | -1.0 | -17.1
CCn1c(C)nc2cc(C(=O)N/N=C/c3cccc(O)c3O)ccc21 | -21.2 | 1.7 | -41.7 | 49.1 | -2.0 | .
Cc1c(Br)c(O)c(Br)c2sc(=O)oc12 | 10.2 | 8.5 | -11.1 | 50.5* | . | -3.9
CC1(C)CC(=O)C(C=NCCN2CCN(C(=O)c3ccccc3)CC2)=C(O)C1 | 3.4 | 5.2 | -19.9 | 13.4 | 0.0 | -12.0
Cn1cc(CN2CCCC(CO)(Cc3cccc(Cl)c3)C2)cn1 (stereo not given) | -3.3 | -0.6 | -33.4 | 67.9* | -3.0 | -8.5
O=C(Nc1ccc2oc(=O)ccc2c1)c1cc2ccccc2o1 | 9.6 | -3.7 | 13.8 | -5.1 | -12.0 | 32.2*
NC(=O)c1ccsc1NC(=O)CSc1nnc(Nc2ccccc2)s1 | 6.7 | 5.5 | -36.8 | 68.7* | 0.0 | -45.3
CC(C)NS(=O)(=O)c1ccc(OCC(=O)Nc2ccc(F)cc2)cc1 | -3.7 | 3.4 | -11.1 | 12.6 | 58.0* | -7.8
O=C(C(Cc1ccccc1)n1cccc1)N1CCN(c2ccccc2)CC1 (stereo not given) | -0.3 | -1.3 | -32.1 | -1.7 | 1.0 | -2.2
CCN(C(=O)COC(=O)c1nn(-c2ccccc2)c(=O)c2ccccc12)C1CCS(=O)(=O)C1 (stereo not given) | -5.4 | -2.7 | -53.1 | -20.2 | . | -10.9
COC(=O)C(N)Cc1ccc(O)c(O)c1 (stereo not given) | 7.1 | -0.8 | -12.8 | 16.2 | 3.0 | -5.7
C=C(C)CNC(=S)N=Nc1c(O)[nH]c2ccc([N+](=O)[O-])cc12 | -24.6 | 0.6 | 17.4 | 65.5* | 2.0 | 16.3
SMILES | 14-3-3 Bad PPI | eIF4E 4G PPI | Mcl1-Bid inh | Mcl1-Noxa inh | Bim-Mcl-1 | p47phox inh
CC1(C)Cc2c(c(-c3ccco3)nc3sc4c(NCC5CCCO5)ncnc4c23)CO1 (stereo not given) | 8.6 | 0.3 | -2.7 | 50.6* | 7.0 | -30.0
Cc1ccc2[nH]c3c(NCc4ccco4)ncnc3c2c1 | -6.2 | 3.1 | -11.3 | 54.5* | 4.0 | -48.6
Cn1c(N)c(C(=O)Nc2ccccc2F)sc1=S | 0.2 | 3.0 | -31.3 | 1.1 | . | -13.4
Cc1cc(C(=O)NC(Cc2ccccc2)C(=O)O)c(C)o1 (stereo not given) | 2.6 | 2.2 | -43.4 | -8.6 | . | 2.2
Cc1ccccc1C(=O)Nc1nc(-c2cccnc2)cs1 | 14.0 | 14.2 | 17.9 | 74.9* | . | -6.5
CCCCN(CC)CCNc1c(N2CCN(C(=O)OCC)CC2)c(=O)c1=O | -8.4 | 6.1 | -47.7 | 75.2* | -2.0 | -1.7
CC[n+]1c(/C=C/c2c[nH]c3ccccc23)ccc2cc(C)ccc21 | -19.4 | 32.0* | -43.6 | -178.6 | 14.0 | -167.8
C=CCN1C=C2C(=O)C(C)(OC(=O)CC)C(=O)C=C2C=C1CCCC (stereo not given) | -7.1 | 97.0* | -84.8 | 14.7 | . | -12.9
Cc1[nH][nH]c(=O)c1C(c1ccc(-c2ccc(Cl)cc2Cl)o1)c1c(C)[nH][nH]c1=O | -4.2 | 2.3 | -23.5 | -41.0 | -2.0 | -32.0
C=CCNCCOCCOc1ccc(C)cc1[N+](=O)[O-] | 75.1* | 2.2 | 27.3 | 14.2 | -2.0 | -12.8
Cc1cc(C)c(S(=O)(=O)/N=C2\C=CC(=O)C(Cl)=C2)c(C)c1 | 16.7 | 4.5 | 46.7 | 95.5* | 1.0 | 2.9
CSc1cccc(NC(=O)CCC(=O)O)c1 | -13.4 | 15.7 | -5.5 | 4.9 | -4.0 | 70.9*
O=C(N=Nc1c(O)[nH]c2ccc([N+](=O)[O-])cc12)c1cc(-c2ccccc2Cl)nc2ccccc12 | 94.3*[fluorescence artefact?] | 33.6* | 96.0* | 76.6* | -4.0 | 29.4
N#C/C(=N\Nc1ccc(Cl)cc1)C(=O)c1ccccc1 | 4.6 | 61.9*[fluorescence artefact?] | 6.7 | 16.4 | 5.0 | -19.1
Cc1nnc(N(C)C(=O)c2ccncc2)s1 | -0.6 | 0.6 | -3.5 | 4.7 | 2.0 | 1.7
Cc1ccccc1NC(=O)CSc1nnc(-c2ccco2)c(-c2ccco2)n1 | 17.4 | 14.4 | 47.1 | 87.4* | 0.0 | 10.7
CCOC(=O)C1CCN(c2c(NCCCN(CC)Cc3ccccc3)c(=O)c2=O)CC1 | 0.5 | 4.2 | -18.7 | 71.5* | -3.0 | -5.9
COc1cccc(C(=O)OCn2nnc3ccccc3c2=O)c1 | 4.8 | 3.1 | -13.7 | -0.6 | 0.0 | -22.1
CCOc1ccc(-n2c(SCC(=O)Nc3ccc(Br)cc3)nc3n[nH]c(C)c3c2=N)cc1 | 39.8 | 10.5 | 57.9* | 50.7* | -1.0 | 40.5*
C=CCN1C(=O)CSc2ccc(C(=O)NCc3cccs3)cc21 | -4.1 | -0.9 | -15.7 | 10.8 | 2.0 | -5.0
COc1ccc(CCC(C)Nc2cccc(F)c2)cc1 (stereo not given) | 86.2* | 3.2 | 3.4 | 32.6 | -3.0 | -12.2
Oc1cc(-n2cccn2)c(O)cc1-n1cccn1 | 3.2 | 8.1 | -241.2 | 69.8* | . | 8.1
O=c1oc2ccccc2c2oc3cc(O)c(O)cc3c12 | 14.9 | 8.8 | -94.8 | 98.0* | . | -34.2
O=C(CSc1ccsc1[N+](=O)[O-])Nc1cccc(F)c1 | 51.2 | 49.9* | -47.3 | 97.9* | 0.0 | -11.4
